# “And” between values parts separate entries of the source, which are not always exact repeats. Equal values may be shown once.
# How the values were obtained:
# [1] = molecular target: Ribosomal protein S6 kinase alpha-6 (Homo sapiens) (UniProt Q9UK32); details: at 1 µM;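 note: each value is a mean inhibition of RSK4 from a GSK PKIS panel screen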
# [2] = molecular target: T1, Serine/threonine-protein kinase Sgk1 (Homo sapiens) (UniProt O00141); details: at 0.1 µM
# T1 sequence (whole entry): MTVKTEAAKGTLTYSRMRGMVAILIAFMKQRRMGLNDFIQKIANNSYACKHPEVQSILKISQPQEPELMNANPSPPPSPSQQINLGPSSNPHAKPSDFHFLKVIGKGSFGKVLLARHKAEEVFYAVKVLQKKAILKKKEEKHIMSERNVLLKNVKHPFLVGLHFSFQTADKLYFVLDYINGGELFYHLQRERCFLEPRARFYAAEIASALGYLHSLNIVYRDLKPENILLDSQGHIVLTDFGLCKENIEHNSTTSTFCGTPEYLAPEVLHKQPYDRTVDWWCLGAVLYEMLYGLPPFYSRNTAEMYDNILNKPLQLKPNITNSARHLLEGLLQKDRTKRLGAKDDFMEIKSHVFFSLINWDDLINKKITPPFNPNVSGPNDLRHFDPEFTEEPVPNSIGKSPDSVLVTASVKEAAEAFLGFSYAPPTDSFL
# [3] = molecular target: T1, Serine/threonine-protein kinase Sgk1 (Homo sapiens); details: at 1 µM
# [4] = molecular target: T2, Serine/threonine-protein kinase Sgk2 (Homo sapiens) (UniProt Q9HBY8); details: at 0.1 µM
# T2 sequence (whole entry): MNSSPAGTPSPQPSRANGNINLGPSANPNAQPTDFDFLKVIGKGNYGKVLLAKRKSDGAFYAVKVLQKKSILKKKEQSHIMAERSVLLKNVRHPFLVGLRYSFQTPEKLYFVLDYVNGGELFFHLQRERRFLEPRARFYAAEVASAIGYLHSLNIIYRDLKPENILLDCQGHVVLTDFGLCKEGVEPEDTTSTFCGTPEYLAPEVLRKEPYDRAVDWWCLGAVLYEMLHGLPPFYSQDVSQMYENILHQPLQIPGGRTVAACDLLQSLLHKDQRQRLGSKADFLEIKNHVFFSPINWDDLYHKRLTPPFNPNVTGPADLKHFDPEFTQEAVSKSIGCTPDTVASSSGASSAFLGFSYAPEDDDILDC
# [5] = molecular target: T2, Serine/threonine-protein kinase Sgk2 (Homo sapiens); details: at 1 µM
# [6] = molecular target: T3, Serine/threonine-protein kinase Sgk3 (Homo sapiens) (UniProt Q96BR1); details: at 0.1 µM
# T3 sequence (whole entry): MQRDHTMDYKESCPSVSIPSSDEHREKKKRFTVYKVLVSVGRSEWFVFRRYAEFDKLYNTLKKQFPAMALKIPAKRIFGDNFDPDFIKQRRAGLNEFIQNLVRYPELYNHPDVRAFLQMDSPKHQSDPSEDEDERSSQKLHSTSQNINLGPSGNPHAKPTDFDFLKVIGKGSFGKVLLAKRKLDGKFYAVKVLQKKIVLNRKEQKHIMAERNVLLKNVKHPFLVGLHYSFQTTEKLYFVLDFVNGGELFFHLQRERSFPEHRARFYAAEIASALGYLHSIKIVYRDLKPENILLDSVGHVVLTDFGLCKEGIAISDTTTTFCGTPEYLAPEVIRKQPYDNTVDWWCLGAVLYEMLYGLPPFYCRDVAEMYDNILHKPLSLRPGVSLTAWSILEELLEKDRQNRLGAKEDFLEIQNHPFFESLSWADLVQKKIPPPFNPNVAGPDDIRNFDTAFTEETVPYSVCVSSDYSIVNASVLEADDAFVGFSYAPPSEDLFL
# [7] = molecular target: T3, Serine/threonine-protein kinase Sgk3 (Homo sapiens); details: at 1 µM
# [8] = molecular target: 5'-AMP-activated protein kinase catalytic subunit alpha-1 (Homo sapiens) (UniProt Q13131); details: at 0.1 µM
# [9] = molecular target: 5'-AMP-activated protein kinase catalytic subunit alpha-1 (Homo sapiens) (UniProt Q13131); details: at 1 µM
# [10] = molecular target: 5'-AMP-activated protein kinase catalytic subunit alpha-2 (Homo sapiens) (UniProt P54646); details: at 0.1 µM
# [11] = molecular target: 5'-AMP-activated protein kinase catalytic subunit alpha-2 (Homo sapiens) (UniProt P54646); details: at 1 µM
# [12] = molecular target: T4, NUAK family SNF1-like kinase 1 (Homo sapiens) (UniProt O60285); details: at 0.1 µM
# T4 sequence (whole entry): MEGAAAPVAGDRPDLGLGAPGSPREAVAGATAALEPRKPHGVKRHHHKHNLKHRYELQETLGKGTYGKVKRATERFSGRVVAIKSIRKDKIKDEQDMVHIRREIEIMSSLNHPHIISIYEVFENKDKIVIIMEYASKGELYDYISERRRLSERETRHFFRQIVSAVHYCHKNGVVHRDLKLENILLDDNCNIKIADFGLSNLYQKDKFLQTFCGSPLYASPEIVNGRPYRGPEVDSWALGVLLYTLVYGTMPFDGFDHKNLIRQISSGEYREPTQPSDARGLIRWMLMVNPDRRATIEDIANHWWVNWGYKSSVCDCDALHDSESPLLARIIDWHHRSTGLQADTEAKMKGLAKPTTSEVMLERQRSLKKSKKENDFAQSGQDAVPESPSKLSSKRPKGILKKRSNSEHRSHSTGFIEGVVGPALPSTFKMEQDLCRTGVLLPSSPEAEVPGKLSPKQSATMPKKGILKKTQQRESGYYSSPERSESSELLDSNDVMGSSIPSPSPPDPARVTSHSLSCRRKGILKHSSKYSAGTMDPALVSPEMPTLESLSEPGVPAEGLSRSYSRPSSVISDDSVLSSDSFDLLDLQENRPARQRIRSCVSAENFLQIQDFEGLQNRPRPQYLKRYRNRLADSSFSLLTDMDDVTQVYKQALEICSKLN
# [13] = molecular target: T4, NUAK family SNF1-like kinase 1 (Homo sapiens); details: at 1 µM
# [14] = molecular target: T5, Serine/threonine-protein kinase BRSK1 (Homo sapiens) (UniProt Q8TDC3); details: at 0.1 µM
# T5 sequence (whole entry): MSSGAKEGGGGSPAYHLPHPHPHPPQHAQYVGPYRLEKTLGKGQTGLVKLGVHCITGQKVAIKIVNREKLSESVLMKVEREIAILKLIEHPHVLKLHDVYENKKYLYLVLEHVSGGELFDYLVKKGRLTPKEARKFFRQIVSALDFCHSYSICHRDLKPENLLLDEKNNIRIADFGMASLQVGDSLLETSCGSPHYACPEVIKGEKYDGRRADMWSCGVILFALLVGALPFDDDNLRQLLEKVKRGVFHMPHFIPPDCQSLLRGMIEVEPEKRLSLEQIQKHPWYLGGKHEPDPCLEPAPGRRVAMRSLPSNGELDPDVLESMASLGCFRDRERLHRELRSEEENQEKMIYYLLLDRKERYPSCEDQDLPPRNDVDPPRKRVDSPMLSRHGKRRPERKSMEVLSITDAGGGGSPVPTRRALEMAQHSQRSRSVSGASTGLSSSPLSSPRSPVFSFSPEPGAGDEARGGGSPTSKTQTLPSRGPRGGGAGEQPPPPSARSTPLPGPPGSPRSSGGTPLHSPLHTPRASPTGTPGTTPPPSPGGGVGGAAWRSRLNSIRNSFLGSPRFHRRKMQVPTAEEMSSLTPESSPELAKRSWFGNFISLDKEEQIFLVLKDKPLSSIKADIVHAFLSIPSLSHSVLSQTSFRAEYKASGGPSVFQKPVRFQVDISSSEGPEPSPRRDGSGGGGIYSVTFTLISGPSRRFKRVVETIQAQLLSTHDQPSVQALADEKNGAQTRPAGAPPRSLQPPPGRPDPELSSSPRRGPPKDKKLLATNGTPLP
# [15] = molecular target: T5, Serine/threonine-protein kinase BRSK1 (Homo sapiens); details: at 1 µM
# [16] = molecular target: T6, Serine/threonine-protein kinase BRSK2 (Homo sapiens) (UniProt Q8IWQ3); details: at 0.1 µM
# T6 sequence (whole entry): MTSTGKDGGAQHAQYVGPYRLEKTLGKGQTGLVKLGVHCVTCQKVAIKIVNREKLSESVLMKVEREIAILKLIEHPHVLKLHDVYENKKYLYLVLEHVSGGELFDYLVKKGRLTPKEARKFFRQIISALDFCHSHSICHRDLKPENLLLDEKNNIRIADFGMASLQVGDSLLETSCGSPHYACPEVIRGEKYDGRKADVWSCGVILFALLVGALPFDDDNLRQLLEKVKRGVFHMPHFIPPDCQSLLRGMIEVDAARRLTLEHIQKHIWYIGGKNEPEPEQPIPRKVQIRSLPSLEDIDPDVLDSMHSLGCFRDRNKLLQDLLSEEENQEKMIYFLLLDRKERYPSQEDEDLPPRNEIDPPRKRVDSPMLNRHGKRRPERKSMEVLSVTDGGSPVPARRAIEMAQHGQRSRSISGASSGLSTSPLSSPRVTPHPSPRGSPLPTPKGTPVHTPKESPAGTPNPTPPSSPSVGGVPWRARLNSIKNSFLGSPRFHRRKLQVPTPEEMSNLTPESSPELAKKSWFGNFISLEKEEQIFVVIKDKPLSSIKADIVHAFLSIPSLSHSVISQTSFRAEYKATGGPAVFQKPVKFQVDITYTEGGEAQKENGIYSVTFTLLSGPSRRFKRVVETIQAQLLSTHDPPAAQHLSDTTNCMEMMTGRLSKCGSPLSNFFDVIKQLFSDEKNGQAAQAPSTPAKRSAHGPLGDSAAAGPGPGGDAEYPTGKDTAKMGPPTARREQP
# [17] = molecular target: T6, Serine/threonine-protein kinase BRSK2 (Homo sapiens); details: at 1 µM
# [18] = molecular target: Calcium/calmodulin-dependent protein kinase type 1D (Homo sapiens) (UniProt Q8IU85); details: at 0.1 µM
# [19] = molecular target: Calcium/calmodulin-dependent protein kinase type 1D (Homo sapiens) (UniProt Q8IU85); details: at 1 µM
# [20] = molecular target: Calcium/calmodulin-dependent protein kinase type II subunit alpha (Homo sapiens) (UniProt Q9UQM7); details: at 0.1 µM;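 note: reported values are averages (mean inhibition of CAMK2A)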
# Chain of Calcium/calmodulin-dependent protein kinase type II subunit alpha (Homo sapiens) (Q9UQM7 whole entry): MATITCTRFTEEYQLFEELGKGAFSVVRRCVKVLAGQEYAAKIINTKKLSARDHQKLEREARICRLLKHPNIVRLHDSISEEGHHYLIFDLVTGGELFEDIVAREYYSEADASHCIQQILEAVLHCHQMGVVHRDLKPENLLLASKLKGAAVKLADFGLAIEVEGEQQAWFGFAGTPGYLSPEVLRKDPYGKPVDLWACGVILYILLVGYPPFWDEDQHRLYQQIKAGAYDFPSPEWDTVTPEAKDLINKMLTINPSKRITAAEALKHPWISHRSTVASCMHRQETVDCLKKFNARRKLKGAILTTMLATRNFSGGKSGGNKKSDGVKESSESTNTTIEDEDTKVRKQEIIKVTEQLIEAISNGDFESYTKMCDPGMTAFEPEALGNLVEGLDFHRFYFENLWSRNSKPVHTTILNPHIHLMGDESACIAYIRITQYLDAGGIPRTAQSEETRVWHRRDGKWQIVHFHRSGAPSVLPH
# Chain of 5'-AMP-activated protein kinase catalytic subunit alpha-1 (Homo sapiens) (Q13131 whole entry, looked up): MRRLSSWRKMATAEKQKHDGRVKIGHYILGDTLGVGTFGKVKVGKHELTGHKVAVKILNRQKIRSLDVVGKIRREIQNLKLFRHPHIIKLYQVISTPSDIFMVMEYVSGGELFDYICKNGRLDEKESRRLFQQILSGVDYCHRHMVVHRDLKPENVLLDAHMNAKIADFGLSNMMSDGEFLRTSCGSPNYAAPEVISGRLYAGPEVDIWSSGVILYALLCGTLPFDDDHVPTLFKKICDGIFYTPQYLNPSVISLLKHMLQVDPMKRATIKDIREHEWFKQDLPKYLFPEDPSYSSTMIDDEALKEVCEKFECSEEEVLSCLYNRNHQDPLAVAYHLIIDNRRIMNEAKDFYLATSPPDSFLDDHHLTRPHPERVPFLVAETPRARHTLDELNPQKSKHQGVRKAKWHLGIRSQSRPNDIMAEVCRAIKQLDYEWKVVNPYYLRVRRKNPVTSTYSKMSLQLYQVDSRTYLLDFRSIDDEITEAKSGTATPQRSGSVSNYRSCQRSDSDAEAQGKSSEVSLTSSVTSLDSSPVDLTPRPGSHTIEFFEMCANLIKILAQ
# Chain of Calcium/calmodulin-dependent protein kinase type 1D (Homo sapiens) (Q8IU85 whole entry, looked up): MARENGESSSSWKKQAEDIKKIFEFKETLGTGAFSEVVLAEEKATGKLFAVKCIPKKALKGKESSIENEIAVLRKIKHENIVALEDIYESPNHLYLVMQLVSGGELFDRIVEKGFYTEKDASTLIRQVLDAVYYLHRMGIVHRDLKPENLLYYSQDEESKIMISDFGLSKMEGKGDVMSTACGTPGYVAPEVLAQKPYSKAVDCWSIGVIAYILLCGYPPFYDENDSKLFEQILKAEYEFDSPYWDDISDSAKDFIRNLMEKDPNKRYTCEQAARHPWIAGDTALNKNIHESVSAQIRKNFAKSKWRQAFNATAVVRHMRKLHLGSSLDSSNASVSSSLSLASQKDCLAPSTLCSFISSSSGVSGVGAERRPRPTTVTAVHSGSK
# Chain of 5'-AMP-activated protein kinase catalytic subunit alpha-2 (Homo sapiens) (P54646 whole entry, looked up): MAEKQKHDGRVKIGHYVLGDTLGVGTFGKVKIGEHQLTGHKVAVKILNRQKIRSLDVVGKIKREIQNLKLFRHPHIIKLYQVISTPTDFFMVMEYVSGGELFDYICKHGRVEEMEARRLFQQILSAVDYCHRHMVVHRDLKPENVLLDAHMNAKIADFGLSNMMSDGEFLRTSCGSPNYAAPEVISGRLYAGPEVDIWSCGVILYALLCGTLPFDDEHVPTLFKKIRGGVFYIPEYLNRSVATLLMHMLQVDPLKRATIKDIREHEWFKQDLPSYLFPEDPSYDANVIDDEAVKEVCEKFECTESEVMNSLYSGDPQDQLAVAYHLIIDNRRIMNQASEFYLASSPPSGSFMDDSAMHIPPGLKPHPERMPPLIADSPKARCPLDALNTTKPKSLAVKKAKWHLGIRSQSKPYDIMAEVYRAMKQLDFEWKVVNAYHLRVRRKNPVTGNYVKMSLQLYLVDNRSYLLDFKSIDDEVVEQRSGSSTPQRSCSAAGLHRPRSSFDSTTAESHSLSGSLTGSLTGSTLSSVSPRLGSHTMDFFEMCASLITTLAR
# Chain of Ribosomal protein S6 kinase alpha-6 (Homo sapiens) (Q9UK32 whole entry): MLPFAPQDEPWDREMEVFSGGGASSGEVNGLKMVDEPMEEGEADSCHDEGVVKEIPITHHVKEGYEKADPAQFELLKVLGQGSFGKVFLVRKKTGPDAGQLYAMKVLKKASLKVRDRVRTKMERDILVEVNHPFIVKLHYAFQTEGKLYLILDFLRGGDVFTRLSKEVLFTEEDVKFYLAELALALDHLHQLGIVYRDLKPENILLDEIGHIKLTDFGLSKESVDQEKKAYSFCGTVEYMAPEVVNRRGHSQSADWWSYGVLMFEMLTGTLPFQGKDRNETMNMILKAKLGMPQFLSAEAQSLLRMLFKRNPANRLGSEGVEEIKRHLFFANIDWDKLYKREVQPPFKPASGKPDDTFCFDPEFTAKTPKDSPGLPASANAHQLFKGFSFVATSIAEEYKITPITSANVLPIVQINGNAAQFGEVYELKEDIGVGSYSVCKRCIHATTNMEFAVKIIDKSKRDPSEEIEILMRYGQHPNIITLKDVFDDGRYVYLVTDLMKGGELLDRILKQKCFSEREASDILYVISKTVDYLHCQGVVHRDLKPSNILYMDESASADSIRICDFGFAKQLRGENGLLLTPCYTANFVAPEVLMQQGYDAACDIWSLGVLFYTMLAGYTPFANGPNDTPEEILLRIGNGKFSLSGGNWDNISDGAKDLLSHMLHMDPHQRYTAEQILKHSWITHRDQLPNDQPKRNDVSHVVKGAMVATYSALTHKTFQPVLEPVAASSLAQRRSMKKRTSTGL
Compound,inhibition [1],inhibition [2],inhibition [3],inhibition [4],inhibition [5],inhibition [6],inhibition [7],inhibition [8],inhibition [9],inhibition [10],inhibition [11],inhibition [12],inhibition [13],inhibition [14],inhibition [15],inhibition [16],inhibition [17],inhibition [18],inhibition [19],inhibition [20]
CN1CCC(C(=O)Nc2n[nH]c3nc(-c4ccc(O)cc4)c(Br)cc23)CC1,12.7% and 9.62%,5.12% and 1.94%,10.4% and 4.16%,3.28% and 2.28%,6.79% and 6.21%,1.96% and 6.46%,6.31% and 0.32%,5.11% and 1.11%,18.7% and 10.6%,3.96% and 2.49%,10.2% and 5.07%,2.41% and 0.87%,12% and 2.56%,5.59% and 6.13%,31.5% and 25.9%,6.63% and 3.74%,36.1% and 27.2%,1.98% and 1.28%,15.6% and 15.7%,3.72% and 2.36%
Cc1cc(O)cc(C)c1/C=C/c1cncc(C(N)=O)c1,1.18%,1.6%,2.14%,3.61%,3.1%,1.2%,1.31%,1.98%,1.85%,2.5%,3.4%,0.73%,2.46%,3.32%,15%,2.91%,9.42%,4.14%,1.23%,7.97%
CS(=O)(=O)Nc1ccc(-c2cc(-c3ccccc3)cc(C(N)=O)c2N)cc1,0.06%,0.87%,2.29%,9.08%,0.51%,0.13%,2.54%,0.7%,1.42%,5.24%,1.49%,-2.25%,1.62%,-0.36%,-0.05%,0.92%,2.21%,-0.99%,-0.47%,-1.51%
c1ccc(-c2n[nH]cc2-c2ccnc(-c3ccc(OCCn4ccnc4)cc3)c2)nc1,1.74%,0.97%,2.43%,0.56%,0.22%,0.55%,2.01%,0.79%,3.29%,2.92%,1.29%,-0.74%,7.14%,0.8%,1.98%,0.62%,4.44%,-0.08%,0.91%,-3.32%
FC(F)(F)CNc1nccc(-c2cnn3ncccc23)n1,0.2%,1.25%,1.46%,0%,0.87%,2.93%,4.28%,1.91%,2.67%,0.68%,2.02%,2.93%,1.68%,1.54%,4.3%,3.14%,5.75%,0.18%,0.52%,0.49%
CS(=O)(=O)CCNCc1ccc(-c2ccc3ncnc(Nc4ccc(OCc5ccccc5)cc4)c3c2)o1,1.11%,5.01%,2.28%,2.02%,1.93%,3.54%,1.87%,2.94%,3.44%,2.07%,4.61%,-0.27%,1.06%,1.11%,1.23%,2.82%,4.33%,0.33%,1.27%,2.27%

# Source: ChEMBL document CHEMBL1961873, “Compounds: GSK PKIS; Assays: Nanosyn kinase panel” (2012)
